Source: PubChem BioAssay (National Center for Advancing Translational Sciences (NCATS))
DT40 TDP1 CPT – growth inhibition of DT40 Tdp1-/-;hTDP1 cells with camptothecin (screen for TDP1 inhibitors); Potency, µM (top dose mostly 46.2 µM), without a hit: at the highest dose activity change, negative = growth inhibition, usual class: inhibitors; chicken DT40 Tdp1-/-;hTDP1 cells + 20 nM CPT, ATP luminescence, 48 h; actives 12% (n = 420,000); AID 686979; also: potency is read from the fitted curve at half-maximal effect; nearly all actives have a fitted effect of over 55% in size
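Chicken DT40 Tdp1-/- cells complemented with human TDP1, 400 cells/well, exposed to compounds plus 20 nM camptothecin for at least 48 h at 37 C; viability read as ATP content by CellTiter-Glo luminescence.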
ELG1 repair inh – ELG1-dependent DNA repair inhibition; HEK293T ELG1-luciferase reporter, luminescence, 16 h; DNA damage induced by 5-fluorouridine; actives 2.3% (n = 330,000); AID 504467; Potency, µM (top dose mostly 46.1 µM), without a hit: at the highest dose activity change, negative = inhibition, usual class: inhibitors; also: potency is read from the fitted curve at half-maximal effect; nearly all actives have a fitted effect of over 55% in size
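Reporter activity after DNA damage by 5-fluorouridine is monitored. Compound-treated cells incubate 16 hr at 37 °C, then ONE-Glo is added for 30 min before luminescence reading.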
TDP1 cell noCPT – qHTS for Inhibitors of human tyrosyl-DNA phosphodiesterase 1 (TDP1): qHTS in cells in absence of CPT. DT40 Tdp1-/- hTDP1 cells, no CPT, ATP luminescence, 48 h. Potency, µM (doses to about 46.2 µM), inactives show top-dose activity change, negative = growth inhibition, most hits filed as inhibitors. actives 15% (n = 420,000). AID 686978, 2013; also: potency is read from the fitted curve at half-maximal effect; nearly all actives have a fitted effect of over 55% in size
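Luminescent ATP content (CellTiter-Glo) served as the growth readout. Knockout chicken DT40 cells expressing human TDP1 were exposed to compounds without camptothecin for a minimum 48 hr at 37 °C.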
IL-1B inflam inh – inhibitors of inflammasome signaling (IL-1 beta secretion). THP-1 LPS/ATP IL-1B secretion, AlphaLISA, 16 h; stronger effect = lower value. actives 4.7% (n = 360,000). activity change, % at 57.5 µM; in the data active = activity change below about -50%; inconclusive = mostly about -30% to -49%
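Secreted IL-1B measured by AlphaLISA bead assay after 16 h compound exposure of THP-1 cells; compounds (final up to 57.5 uM) added 1 h before LPS (250 ng/mL) and ATP (1.25 mM) stimulation; lower signal means less secretion.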
Gal4-VP16 FLuc – Gal4-VP16 reporter inhibition counter-screen. Potency, µM (highest dose often 53.6 µM), for the others: at the top dose activity, negative = inhibition, usual class: inhibitors. Drosophila S2 Gal4-VP16 UAS-luciferase, luminescence, 20 h. actives 3.5% (n = 310,000);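 also: Gal4-VP16 expression switched on by copper sulfate through the metallothionein promoter; potency is read from the fitted curve at half-maximal effect; nearly all actives have a fitted effect of over 50% in size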
RORgamma inh – inhibitors of mouse ROR gamma transcriptional activity; Potency, µM (highest dose often 53.6 µM), for inactives: at the highest dose activity change, negative = inhibition, hits mostly inhibitors; P51450; Drosophila S2 Gal4-RORgamma UAS-luciferase reporter, 20 h; actives 5.4% (n = 310,000); also: potency is read from the fitted curve at half-maximal effect; nearly all actives have a fitted effect of over 60% in size
Target sequence (P51450 whole entry, looked up, the tested form may be a part): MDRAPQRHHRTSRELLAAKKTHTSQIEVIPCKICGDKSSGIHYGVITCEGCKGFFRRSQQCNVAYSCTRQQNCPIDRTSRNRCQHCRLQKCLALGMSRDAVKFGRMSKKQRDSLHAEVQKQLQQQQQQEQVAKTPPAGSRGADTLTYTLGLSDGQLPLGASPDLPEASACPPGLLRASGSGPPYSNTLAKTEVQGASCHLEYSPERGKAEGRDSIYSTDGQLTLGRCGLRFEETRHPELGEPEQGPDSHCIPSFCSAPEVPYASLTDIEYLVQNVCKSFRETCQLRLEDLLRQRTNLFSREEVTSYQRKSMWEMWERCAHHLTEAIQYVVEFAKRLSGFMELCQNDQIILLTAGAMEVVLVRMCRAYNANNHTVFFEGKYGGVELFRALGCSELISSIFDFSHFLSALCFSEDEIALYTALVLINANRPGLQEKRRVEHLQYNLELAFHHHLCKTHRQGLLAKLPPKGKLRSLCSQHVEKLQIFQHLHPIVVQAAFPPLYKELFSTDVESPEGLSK
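ROR gamma transcriptional activity was tracked as Gal4-UAS luciferase output in stably transfected Drosophila Schneider cells, with compound added 1 hr before 700 uM copper sulfate induction and a 20 hr ambient-temperature incubation.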
Starred values were filed as active, the others as inactive; ? = inconclusive; / = no result shown; ! = not confirmed by another sample; [ ] = dose if it differs, or a comment. In the library only some 21% were active in any assay of this set; here they are far more common. Unless noted, calls follow the shape of the dose curve; as a rule, active = well fitted curve in the direction sought with a large enough effect; inconclusive = small, poorly fitted or top-dose-only effect, or another doubt; inactive = no such curve, though single readings can be large; an effect the other way counts as inactive or inconclusive. % is scaled to controls: 0 for no effect and ±100 for the full control effect.

SMILES	DT40 TDP1 CPT	ELG1 repair inh	TDP1 cell noCPT	IL-1B inflam inh	Gal4-VP16 FLuc	RORgamma inh
Cc1nc(N/N=C/c2ccccc2)nc(N(C)c2ccccc2)c1[N+](=O)[O-]	-6%	2%	-10%	36	-4%	-2%
Cc1ccc(NC(=O)CCn2cccn2)cc1Cl	9%	/	8%	/	/	/
CCC[N+](CC#Cc1ccccc1)(CCC)CC(=O)c1ccc(Cl)cc1	?	-7%	26µM*	-71*	?	15%
CCCCNC(=O)CCCn1c(=O)[nH]c2ccc(Br)cc2c1=O	-11%	-5%	-30%	-22	1%	13%
O=C(c1ccccc1Cl)N(Cc1ccc(Br)cc1)N1C(=O)CCC1=O	-4%	-6%	-29%	0	-3%	4%
SCc1nc2ccccc2[nH]1	?	/	10µM*	/	/	/
CCCCNC(=O)C1C(c2ccc(OC)cc2)=Nc2ccccc2N1C(=O)c1ccc2ncccc2c1 (stereo not drawn)	?	/	?	6	/	/
COc1ccc(/C=C/C(=O)Nc2ccc(C(C)=O)cc2)cc1S(=O)(=O)N1CCOCC1	0%	/	-21%	12	/	/
O=C(c1ccc(S(=O)(=O)N2CCCCC2)cc1)N1CCc2ccccc2C1	?	?	?	-24	4%	9%
Cc1ccc(CO)cc1	/	/	/	/	-7%	1%
CCN(c1ccccc1)S(=O)(=O)c1ccc(C(=O)Nc2ccccn2)cc1	21µM*	?	?	-3	/	/
Cc1noc(C)c1COc1ccccc1C(=O)N1CCN(c2cccc(C(F)(F)F)c2)CC1	5.2µM*	0%	4.6µM*	-10	/	/
CN(C)C1(CN=Cc2cc(Cl)cc([N+](=O)[O-])c2O)CCCCC1	-5%	?	-24%	-7	-8%	?
Cc1cc(C(=O)N2CCN(c3cccc(Cl)c3)CC2)c(C)o1	18µM*	?	16µM*	-2	9%	-35%
COc1ccc(CNc2cc(-c3ccc(OC)cc3)nc3nncn23)cc1	?	/	16µM*	/	/	/
Oc1ccc(C=NCCc2ccccc2)cc1	-13%	-4%	16%	5	5%	2%
S=c1[nH]nc(-c2cc(-c3ccccc3)n[nH]2)n1/N=C/c1cccc(Cl)c1	?	?	-22%	21	?	?
Cc1ccc(C)c(-c2nnc(NC(=O)Cc3ccc(F)cc3)o2)c1	12µM*	-4%	10µM*	-11	0.56µM*	0.63µM*
CCCn1c(C)cc(C(=O)COc2ncnc3sccc23)c1C	?	?	?	-5	10%	10%
Cc1noc(NS(=O)(=O)c2cccc3c(N(C)C)cccc23)c1C	0%	/	-10%	/	-4%	16%
COc1ccc(NC(=O)C2(C)Cc3c(-c4cccc(NC(C)=O)c4)ccnc3O2)cn1 (stereo not drawn)	0.73µM*	/	1.5µM*	91	/	/
O=C(/C=C/c1cccc([N+](=O)[O-])c1)Nc1ccc(Cl)cn1	?	9%	2.6µM*	-8	1%	7%
CC(C)C(C)NC(=O)CSc1ccc(S(=O)(=O)N2CCOCC2)cn1 (stereo not drawn)	-23%	0%	2%	-8	/	/
COc1ccc(CCNC(=O)Cn2c(-c3ccc(F)cc3)cc(C(C)=O)c2C)cc1OC	26µM*	/	21µM*	/	/	/
O=c1oc2ccccc2c(Nc2cccc3cccnc23)c1[N+](=O)[O-]	-4%	6%	-30%	7	-20%[10 µM]	11µM*
SMILES	DT40 TDP1 CPT	ELG1 repair inh	TDP1 cell noCPT	IL-1B inflam inh	Gal4-VP16 FLuc	RORgamma inh
Cc1ccc(CNC(=O)c2cc(=O)c3cc(C)ccc3o2)cc1	-11%	-1%	-18%	8	0%	5%
CCOc1cc2[nH]c(=S)n(Cc3ccc(C)o3)c(=O)c2cc1OCC	29µM*	-9%	-30%	6	11µM*	7.1µM*
CC(C)C[C@H](NC(=O)c1[nH]cnc1C(=O)N[C@@H](C)C(=O)OCc1ccccc1)C(=O)OCc1ccccc1	?	-15%	?	-5	/	/
COc1cc2cc(CN(CCCN3CCOCC3)C(=O)Nc3ccccc3F)c(=O)[nH]c2cc1OC	2%	-7%	-7%	-14	-5%	-2%
CC(C)=CCC/C(C)=C/CNC(=O)C[C@H]1C[C@H](C(=O)N2CCOCC2)[C@@]2(CCC3CCCC3)c3[nH]c4cc(CCC(=O)N(C)C)ccc4c3CCN2C1=O	5.8µM*	23µM*	6.5µM*	?	/	/
O=C(Nc1ccccc1C(F)(F)F)N1CC=C(c2c[nH]c3ccccc23)CC1	21µM*	/	26µM*	/	/	/
CC(OC(=O)CSc1ccc([N+](=O)[O-])cc1)C(=O)NCc1ccccc1 (stereo not drawn)	21µM*	-2%	16µM*	-22	/	/
COc1cccc(-c2ccc(CN3C(C)C(=O)N(Cc4cn(Cc5ccco5)nn4)CCS3(=O)=O)cc2)c1OC (stereo not drawn)	?	/	?	-14	/	/
CCSc1nc2cc(OC)c(OC)cc2c(=O)n1CCc1ccccc1	16µM*	?	21µM*	12	-8%	-30%
O=C(c1ccncc1)N1CCC2(CC1)CCN(c1ccncc1)CC2	16%	/	-13%	/	-4%	-35%
Cc1ccc([C@@H]2CC=C(C(=O)O)[C@H](c3ccccc3F)N2S(=O)(=O)c2ccccc2C)cc1	-4%	-1%	-15%	43	/	/
C[C@@H]1CN([C@@H](C)CO)C(=O)c2cccc(NC(=O)Nc3ccc(F)cc3)c2O[C@@H]1CN(C)Cc1ccc(Oc2ccccc2)cc1	13µM*	?	18µM*	19	/	/
CCCCOc1cccc(C(=O)N(Cc2ccc(C)o2)c2ccccn2)c1	15µM*	/	9.2µM*	/	/	/
CCCc1cc(=O)[nH]c(Nc2cc(C)ccc2OC)n1	-11%	/	-26%	/	/	/
CCN(CC)c1ccc(/C=N/Nc2nc(C)cc(C)n2)cc1	23µM*	?	18µM*	23	13µM*	1µM*
CC1C=CCC2C(=O)N(c3cccc(C(=O)Nc4ccc(F)cc4)c3)C(=O)C12 (stereo not drawn)	-25%	-9%	-15%	-2	3%	37%
O=S(=O)(/N=C/c1ccccc1O)c1cccs1	-20%	-7%	-9%	19	-4%	-1%
